# Measurements reported in PubChem BioAssay (Tox21).
# Inconclusive results are not listed. Entries that show only a call come without a potency. Values without a mark were called inactive. The source made the active and inactive calls. Calls come from the whole dose curve.
# Target: Acetylcholinesterase (Homo sapiens) (UniProt P22303)
# Assay: Acetylcholinesterase (AChE) small molecule antagonists: colormetric cell-based qHTS assay (AID 1347395); note: nearly all actives have a fitted effect of over 30% in size
# Conditions: SH-SY5Y cells AChE activity, colorimetric (Ellman); series mostly up to 115 µM
# Text: National Center for Advancing Translational Sciences [NCATS]
# Division of Preclinical Innovation [DPI]
# U.S. Environmental Protection Agency [EPA]
# National Institutes of Environmental Health Sciences [NIEHS]
# National Toxicology Program [NTP]
# U.S. Food and Drug Administration [FDA]
# Acetylcholinesterase (AChE) is the primary cholinesterase in the body that hydrolyzes a key neurotransmitter, acetylcholine. Inhibition of AChE activity can lead to neurotoxicity. The known inhibitors include organophosphorous pesticides (OP), chemical warfare agents, drugs, and various phytochemicals.
# A homogenous cell-based assay using the Amplite Colormetric acetylcholinesterase assay kit (AAT Bioquest, Sunnyvale, CA) was used to evaluate the chemicals in the Tox21 10K library that inhibit AChE activity. The assay uses 5, 5-dithiobis-(2-nitrobenzoic acid) (DTNB) to quantify the thiocholine produced from the hydrolysis of acetylthiocholine by AChE from the SH-SY5Y cells.
# Tox21 Assay Protocol Summary:
# For the cell-based AChE assay, 2,000 SH-SY5Y cells in 4 uL/well were dispensed into black, clear-bottom 1536-well plates using a Multidrop Combi dispenser (Thermo Scientific, MA). The assay plates were incubated overnight at 37 C to allow cells to attach to the wells, followed by the transfer of 23 nL of compound or DMSO (vehicle control) by a Pintool Station (Wako Automation, CA). The plates were incubated for 30 min at 37 C and 5% CO2, followed by the addition of 4 uL of detection cocktail solution (DTNB, acetylthiocholine) into each well using a Flying Reagent Dispenser (Beckman Coulter, CA) and then 90 min incubation at 37 C.
# Sequence of Acetylcholinesterase (Homo sapiens) (P22303 whole entry, looked up): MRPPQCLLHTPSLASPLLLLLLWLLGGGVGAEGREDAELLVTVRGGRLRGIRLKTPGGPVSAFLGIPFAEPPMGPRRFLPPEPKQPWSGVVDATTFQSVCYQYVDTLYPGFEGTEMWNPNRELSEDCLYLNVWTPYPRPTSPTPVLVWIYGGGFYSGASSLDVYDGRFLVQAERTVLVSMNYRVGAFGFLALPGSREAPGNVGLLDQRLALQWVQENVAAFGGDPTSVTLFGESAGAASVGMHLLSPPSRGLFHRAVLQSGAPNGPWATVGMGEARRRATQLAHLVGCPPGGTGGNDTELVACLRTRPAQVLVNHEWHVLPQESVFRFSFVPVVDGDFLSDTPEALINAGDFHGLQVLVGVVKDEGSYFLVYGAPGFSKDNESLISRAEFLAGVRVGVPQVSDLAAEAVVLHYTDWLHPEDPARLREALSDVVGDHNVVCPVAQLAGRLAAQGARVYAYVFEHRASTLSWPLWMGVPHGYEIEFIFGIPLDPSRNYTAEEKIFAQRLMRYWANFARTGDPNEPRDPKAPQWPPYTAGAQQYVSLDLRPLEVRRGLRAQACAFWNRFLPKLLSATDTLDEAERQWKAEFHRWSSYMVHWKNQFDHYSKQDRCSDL
SMILES,Potency,"activity, negative = inhibition"
O=CC=C(c1ccccc1)c1ccccc1,inactive,
O=C1CCCCCO1,inactive,
CC(=O)Nc1ccc(S(=O)(=O)Nc2cc(C)on2)cc1,inactive,
CS(C)=O,inactive,
O=C1C(O)=C(O)C(=O)C(O)=C1O,inactive,
COc1cc(Cl)ccc1Oc1ccc(Cl)cc1Cl,inactive,
CCCCCO,inactive,
CCCCCCCCCCCCN(CCO)CCO,inactive,
CCCCCCCCCCCCCC=O,,1.02% [at 10.5 µM]
C=C(C)CS(=O)(=O)O,inactive,
CC(O)COC(C)(C)C (stereo not given),inactive,
C1=C\CC/C=C\CC/C=C\CC/1,inactive,
C#CCOC(=O)[C@@H](C)Oc1ccc(Oc2ncc(Cl)cc2F)cc1,inactive,
Cc1nc2ccccc2n1Cc1ccc(Cl)cc1,inactive,
COCCCOCCCOC,inactive,
O=C(NS(=O)(=O)/C=C/c1cccs1)c1ccc(F)cc1Br,inactive,
COc1c(Br)cc(Br)c(C)c1Br,inactive,
CCN(CC)CCCN(c1ccccc1)C1Cc2ccccc2C1,inactive,
Nc1cccc2c(=O)[nH][nH]c(=O)c12,inactive,
CCOc1ccc(NS(=O)(=O)c2ccc(N)cc2)nn1,inactive,

SMILES,Potency,"activity, negative = inhibition"
O=C1c2ccccc2C(=O)c2cc(Cl)ccc21,,-0.634% [at 10.5 µM]
C=CC(C)(O)CC/C=C(\C)CCC=C(C)C (stereo not given),inactive,
CCCN(CCC)C(=O)C(CCC(=O)O)NC(=O)c1ccccc1 (stereo not given),inactive,
CCOC(=O)c1cnc2c(cnn2CC)c1NN=C(C)C,inactive,
CCCOc1sc(C(=O)N2CCC(c3cc(CN)ccc3F)CC2)c(C)c1Br,inactive,
CC(=O)SC[C@@H](Cc1ccccc1)C(=O)NCC(=O)OCc1ccccc1,inactive,
CC12CCC(C(=O)C1=O)C2(C)C (stereo not given),inactive,
CSSc1ccoc1C,inactive,
CC(C)c1ccccc1,inactive,
CN1CCN(C2=Nc3ccccc3Oc3ccc(Cl)cc32)CC1,inactive,
CC1CCCO1 (stereo not given),inactive,
CCSCC,inactive,
CO[Si](C)(OC)c1ccccc1,inactive,
Cc1c(C(=O)NCCO)[n+](=O)c2ccccc2n1[O-],inactive,
C[C@H](CCC(=O)O)[C@H]1CC[C@H]2[C@@H]3C(=O)C[C@@H]4CC(=O)CC[C@]4(C)[C@H]3CC(=O)[C@]12C,inactive,
O=C(N/N=C/c1ccccc1O)c1ccncc1,inactive,
CCC(Cc1ccccc1)(C(=O)c1ccc(N2CCOCC2)cc1)N(C)C (stereo not given),inactive,
CC(CC1c2ccccc2CCc2ccccc21)CN(C)C (stereo not given),inactive,
OC1(c2ccc(Cl)cc2)CCNCC1,inactive,
CC(C)CCCCOC(=O)c1ccccc1C(=O)OCCCCC(C)C,inactive,
